# Inconclusive results are not listed. Activity calls are given as the source filed them. Unless noted, calls come from the whole dose curve; as a rule, active = well fitted curve in the direction sought with a large enough effect; inconclusive = small, poorly fitted or top-dose-only effect, or another doubt; inactive = no such curve, though single readings can be large; an effect the other way counts as inactive or inconclusive.
# Key:
# [1] = qHTS assay for small molecule agonists of retinoid X receptor alpha signaling (AID 588544; calls by dose curve;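 for activation: 0% = DMSO basal wells and 100% = reference agonist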); conditions: HEK293T RXRa-UAS-bla, beta-lactamase reporter, 18 h; 530 nm emission
# [2] = target: Retinoic acid receptor RXR-alpha (Homo sapiens) (UniProt P19793); test: as above
# [3] = target: Thyroid hormone receptor beta (Homo sapiens) (UniProt P10828); test: qHTS assay for small molecule agonists of thyroid hormone receptor beta signaling (AID 588545; calls by dose curve)
# Method in brief: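 Agonist activity was read as beta-lactamase CCF4 fluorescence (405 ex, 460/530 em), scaled between DMSO (0%) and 10 nM T3 (100%), then Hill-fitted for EC50 and efficacy. HEK 293 TR-UAS-bla cells in 2% charcoal/dextran FBS medium were exposed 18 h at 37 C.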
# [4] = qHTS assay for small molecule antagonists of retinoid X receptor alpha signaling (AID 588546; active = well fitted inhibition curve with a large enough effect in the signal ratio, with a control signal flat, not every such curve was filed as active; the % refers to the signal ratio;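 note: cells stimulated with 9-cis-retinoic acid as agonist; % is set by controls: 0 for no effect and ±100 for the full control effect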); conditions: HEK293T RXRa-UAS-bla, beta-lactamase ratio, antagonist mode; measured here: W530 green channel, cytotoxicity proxy
# Method in brief: (§1)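 Beta-lactamase reporter inhibition, read as CCF4 fluorescence ratio (ex 405, em 460/530 nm) after 2 h at RT. HEK293T UAS-bla cells, 2500/well, were stimulated with 9-cis-RA at 500 or 100 nM final alongside test compound for 18 h at 37 C.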
# [5] = target: Retinoic acid receptor RXR-alpha (Homo sapiens) (UniProt P19793); test: as above; conditions: HEK293T RXRa-UAS-bla, beta-lactamase ratio, antagonist mode
# Method in brief: as §1
# [6] = target: Thyroid hormone receptor beta (Homo sapiens) (UniProt P10828); test: qHTS assay for small molecule antagonists of thyroid hormone receptor beta signaling (AID 588547; active = well fitted inhibition curve with a large enough effect in the signal ratio, with a control signal flat, not every such curve was filed as active; the % refers to the signal ratio;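 note: cells stimulated with 0.4 nM T3 agonist during compound exposure; series mostly up to about 77 µM; % is set by controls: 0 for no effect and ±100 for the full control effect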); conditions: TR-UAS-bla HEK293, beta-lactamase ratio, antagonist mode, 18 h
# Method in brief: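 Inhibition of T3-driven (0.4nM final) beta-lactamase reporter activity was measured over 0.59 nM to 92 uM compound after 18 h at 37 C. The cells were GripTite HEK293 TR-UAS-bla in charcoal/dextran-stripped serum, with CCF4 ratio read-out and IC50 from Hill fits.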
# [7] = qHTS assay for small molecule activators of the p53 signaling pathway (AID 651743; active = well fitted activation curve with a large enough effect in the signal ratio, not every such curve was filed as active; the % refers to the signal ratio; note: series mostly up to about 92 µM; % of control where 0% means no effect); conditions: HCT-116 p53RE-bla, beta-lactamase FRET ratio, 16 h; activation: stronger effect = higher value
# Method in brief: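 A beta-lactamase reporter under p53 response element control, stably carried by HCT-116 cells, reported pathway activation. Test compounds were applied for 16 hours at 37 C, and fluorescence was measured 2 hours after adding the B/G FRET substrate.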
# [8] = qHTS assay for small molecule activators of the nuclear factor-kappa B (NF-kB) signaling pathway (AID 651749; active = well fitted activation curve with a large enough effect in the signal ratio; the % refers to the signal ratio; note: series mostly up to about 77 µM; % of control where 0% means no effect); conditions: NF-kB-bla ME-180 cells, beta-lactamase FRET ratio, 16 h; stronger effect = higher value
# Method in brief: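 FRET-based beta-lactamase detection in ME-180 cells reports NF-kB response-element-driven transcription following overnight (16 hr) compound treatment.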
# [9] = qHTS assay for small molecule disruptors of the mitochondrial membrane potential - 1 hr assay (AID 651754; calls by dose curve; note: % is set by controls: 0 for no effect and ±100 for the full control effect; nearly all actives have a fitted effect of over 35% in size)
# Method in brief: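 In this qHTS format, a 1 hr compound treatment of HepG2 cells precedes Mito-MPS staining, and membrane potential is judged from aggregate (red) against monomer (green) fluorescence intensity.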
# [10] = qHTS assay for small molecule disruptors of the mitochondrial membrane potential - 5 hr assay (AID 651755; calls by dose curve; note: % is set by controls: 0 for no effect and ±100 for the full control effect; nearly all actives have a fitted effect of over 40% in size)
# Method in brief: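 Membrane-potential dye readout: red aggregate (540 ex/590 em) versus green monomer (490 ex/535 em) fluorescence after 30 min dye loading, following 5 hr compound exposure at 37C of overnight-plated HepG2 cells.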
# [11] = target: Tumor necrosis factor (Homo sapiens) (UniProt P01375); test: qHTS assay to identify small molecules that stimulate Tumor Necrosis Factor-alpha (TNF-alpha) secretion (AID 651757; active = well fitted curve in the direction sought with a large enough effect in the signal ratio; the % refers to the signal ratio; note: 0% is about no effect)
# Method in brief: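 Using 3000 THP-1 cells per well, compounds and controls were applied for 17 hrs at 37 C. Detection followed with two labeled anti-TNF-alpha antibodies (cryptate donor, XL665 acceptor) for 3 hr at room temperature, measured by TR-FRET.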
# [12] = qHTS assay to identify small molecules that stimulate interleukin-8 (IL-8) secretion (AID 651758; active = well fitted activation curve with a large enough effect in the signal ratio; the % refers to the signal ratio; note: potency is the fitted concentration of half-maximal effect)
# Method in brief: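 Secreted IL-8 measured homogeneously by TR-FRET (two labelled anti-IL-8 antibodies, 1-3 h at room temperature) after a 16 h, 37 C compound treatment of THP-1 cells at 2000 cells/well.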
# [13] = qHTS assay for environmental chemicals that activate the Aryl hydrocarbon Receptor (AhR) signaling pathway (AID 651777); conditions: 1A2-DRE human hepatoma cells, luciferase, 24 h; activation: stronger effect = higher value; note: % of control where 0% means no effect; nearly all actives have a fitted effect of over 15% in size
# Method in brief: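 Luminescence read-out: One-Glo added for 30 min at RT after 24 hr compound treatment (37 C, 5% CO2) of human hepatoma cells expressing a DRE/CYP1A2 promoter–luciferase reporter; increased signal indicates AhR activation.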
# [14] = target: Peroxisome proliferator-activated receptor alpha (Homo sapiens) (UniProt Q07869); test: qHTS assay for small molecule agonists of the peroxisome proliferator-activated receptor alpha (PPARalpha) signaling pathway (AID 651778); conditions: PathHunter PPARalpha complementation, chemiluminescence, 6 h; max response: stronger effect = higher value; note: % of control where 0% means no effect
# Method in brief: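 Chemiluminescence from complemented enzyme reported PPARalpha activation in cells after 6 hr of compound treatment at 37 C. The detection reagent was incubated for 60 min at room temperature, and compounds were scored as agonists.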
# [15] = target: Nuclear receptor ROR-gamma (Homo sapiens) (UniProt P51449); test: qHTS assay for small molecule antagonists of the retinoid-related orphan receptor gamma (ROR-gamma) signaling pathway (AID 651802);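 note: CHO cells with doxycycline-induced ROR-gamma expression; luciferase reporter luminescence driven by ROR response element; series mostly up to about 92 µM; % is set by controls: 0 for no effect and ±100 for the full control effect; nearly all actives have a fitted effect of over 60% in size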
# Method in brief: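 Doxycycline-induced reporter activity in engineered CHO cells (TET-inducible ROR, RORE-LUC) was measured by luminescence after 16hr compound exposure at 37C.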
# [16] = qHTS assay for small molecule agonists of the antioxidant response element (ARE) signaling pathway measured by Nrf2-dependant transcriptional activity (AID 720636; active = well fitted curve in the direction sought with a large enough effect in the repeat runs; an effect the other way counts as inactive or inconclusive;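 note: HepG2 cells with an ARE-driven luciferase reporter; % of control where 0% means no effect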)
# Method in brief: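 HepG2 ARE-luc reporter line, 1% dialyzed FBS; 6 hr attachment at 37 C, compound pinned in, 16 hr at 37 C/5% CO2; ONE-Glo, 30 min RT, luminescence read.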
# [17] = qHTS assay for small molecule antagonists of the retinoid-related orphan receptor gamma (ROR-gamma) signaling pathway - cell viability counter screen (AID 720652; active = well fitted curve in the direction sought with a large enough effect in the repeat runs; an effect the other way counts as inactive or inconclusive;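 note: CHO reporter cells with doxycycline-induced ROR-gamma expression; series mostly up to about 92 µM; compound exposure lasted 16 hr before ATP read; % is set by controls: 0 for no effect and ±100 for the full control effect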)
# Method in brief: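 ATP-based viability readout in the ROR-gamma reporter CHO cells after 16 hr compound exposure under doxycycline induction.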
# [18] = qHTS assay for small molecule agonists of the antioxidant response element (ARE) signaling pathway measured by Nrf2-dependant transcriptional activity - cell viability counter screen (AID 720653; active = well fitted curve in the direction sought with a large enough effect in the repeat runs; an effect the other way counts as inactive or inconclusive; note: % is set by controls: 0 for no effect and ±100 for the full control effect); conditions: ARE-bla HepG2 viability, CellTiter-Glo ATP luminescence, 16 h; max response: stronger effect = lower value
# Method in brief: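 Cytotoxicity counter screen: intracellular ATP quantified by CellTiter-Glo luminescence in the same ARE-bla HepG2 plates, after 16 h compound exposure and a 2 h beta-lactamase substrate step.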
# [19] = qHTS assay for cell viability of HEK293 cells (AID 743288); conditions: ATP luminescence (CellTiter-Glo), 18 h; max response: stronger effect = lower value; note: % is set by controls: 0 for no effect and ±100 for the full control effect; nearly all actives have a fitted effect of over 50% in size
# Method in brief: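 Viable-cell counts were inferred from luciferase-based ATP content in HEK293 cells seeded at 2,000/well, pre-incubated ≥5 h, then dosed with DMSO-solubilised compounds for 18 h at 37 C.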
# [20] = qHTS assay for cell viability of the p53RE-bla HCT-116 cell line (AID 743292); note: % is set by controls: 0 for no effect and ±100 for the full control effect; nearly all actives have a fitted effect of over 55% in size
# Method in brief: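 Luminescent ATP quantitation (CellTiter-Glo) served as the viability read-out; reagent was added after 16 h compound exposure at 37 C and read after 30 min at room temperature. Cells: p53RE-bla HCT-116, 4,000 per well.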
# [21] = target: Nuclear receptor subfamily 1 group I member 2 (Rattus norvegicus) (UniProt Q9R1A7); test: qHTS assay for small molecule activators of the rat pregnane X receptor (rPXR) signaling pathway (AID 651751; call rule not given here; note: 0% is about no effect); conditions: rPXR reporter cells, luciferase (One-Glo), 24 h
# [22] = qHTS assay for small molecule activators of the human pregnane X receptor (PXR) signaling pathway (AID 720659; call rule not given here; note: 0% is about no effect)
# Sequence of Thyroid hormone receptor beta (Homo sapiens) (P10828 whole entry, looked up): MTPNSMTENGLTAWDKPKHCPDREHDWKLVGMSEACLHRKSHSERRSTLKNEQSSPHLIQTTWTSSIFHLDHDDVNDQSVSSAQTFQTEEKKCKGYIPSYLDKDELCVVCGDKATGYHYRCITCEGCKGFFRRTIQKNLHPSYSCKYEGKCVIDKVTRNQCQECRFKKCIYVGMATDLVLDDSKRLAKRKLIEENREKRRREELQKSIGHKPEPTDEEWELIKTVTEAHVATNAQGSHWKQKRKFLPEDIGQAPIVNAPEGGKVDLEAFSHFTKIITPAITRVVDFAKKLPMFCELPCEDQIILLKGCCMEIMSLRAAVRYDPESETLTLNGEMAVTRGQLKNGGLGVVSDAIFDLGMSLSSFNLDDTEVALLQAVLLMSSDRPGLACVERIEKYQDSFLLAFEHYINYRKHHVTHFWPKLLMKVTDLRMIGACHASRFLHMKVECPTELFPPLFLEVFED
# Sequence of Retinoic acid receptor RXR-alpha (Homo sapiens) (P19793 whole entry, looked up): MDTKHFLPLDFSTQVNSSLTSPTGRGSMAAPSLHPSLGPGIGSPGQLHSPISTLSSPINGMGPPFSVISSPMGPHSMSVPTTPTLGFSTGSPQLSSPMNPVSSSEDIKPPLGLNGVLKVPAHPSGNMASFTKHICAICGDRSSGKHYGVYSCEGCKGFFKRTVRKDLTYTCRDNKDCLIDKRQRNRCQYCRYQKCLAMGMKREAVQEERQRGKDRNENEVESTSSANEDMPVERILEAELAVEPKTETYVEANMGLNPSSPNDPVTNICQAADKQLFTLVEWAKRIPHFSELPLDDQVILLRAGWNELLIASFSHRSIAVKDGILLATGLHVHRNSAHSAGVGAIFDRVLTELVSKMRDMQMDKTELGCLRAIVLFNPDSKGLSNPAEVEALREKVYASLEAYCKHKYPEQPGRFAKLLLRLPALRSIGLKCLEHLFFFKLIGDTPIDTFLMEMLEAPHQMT
# Sequence of Peroxisome proliferator-activated receptor alpha (Homo sapiens) (Q07869 whole entry, looked up): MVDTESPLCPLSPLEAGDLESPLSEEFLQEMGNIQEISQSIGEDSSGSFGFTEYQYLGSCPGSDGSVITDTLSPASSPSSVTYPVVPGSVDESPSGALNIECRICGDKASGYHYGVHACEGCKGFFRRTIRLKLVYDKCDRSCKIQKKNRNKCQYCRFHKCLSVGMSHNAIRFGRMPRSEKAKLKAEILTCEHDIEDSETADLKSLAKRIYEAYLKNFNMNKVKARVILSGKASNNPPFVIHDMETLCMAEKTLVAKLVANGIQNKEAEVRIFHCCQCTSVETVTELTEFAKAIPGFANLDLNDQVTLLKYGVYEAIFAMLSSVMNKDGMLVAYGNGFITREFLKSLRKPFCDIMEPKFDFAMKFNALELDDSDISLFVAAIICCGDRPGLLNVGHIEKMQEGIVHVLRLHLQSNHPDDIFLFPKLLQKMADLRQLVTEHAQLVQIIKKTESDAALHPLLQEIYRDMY
# Sequence of Nuclear receptor subfamily 1 group I member 2 (Rattus norvegicus) (Q9R1A7 whole entry, looked up): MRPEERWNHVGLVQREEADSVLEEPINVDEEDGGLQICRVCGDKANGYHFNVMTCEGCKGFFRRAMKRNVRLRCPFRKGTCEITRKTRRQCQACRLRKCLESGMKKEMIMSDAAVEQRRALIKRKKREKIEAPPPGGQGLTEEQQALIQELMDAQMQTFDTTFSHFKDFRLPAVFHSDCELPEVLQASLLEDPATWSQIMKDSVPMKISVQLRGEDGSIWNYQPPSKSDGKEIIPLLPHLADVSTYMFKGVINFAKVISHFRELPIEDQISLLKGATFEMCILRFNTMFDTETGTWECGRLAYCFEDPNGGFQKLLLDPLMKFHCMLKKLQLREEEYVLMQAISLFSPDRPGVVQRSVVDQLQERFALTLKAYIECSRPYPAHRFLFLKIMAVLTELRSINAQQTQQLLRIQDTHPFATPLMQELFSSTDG
# Sequence of Nuclear receptor ROR-gamma (Homo sapiens) (P51449 whole entry, looked up): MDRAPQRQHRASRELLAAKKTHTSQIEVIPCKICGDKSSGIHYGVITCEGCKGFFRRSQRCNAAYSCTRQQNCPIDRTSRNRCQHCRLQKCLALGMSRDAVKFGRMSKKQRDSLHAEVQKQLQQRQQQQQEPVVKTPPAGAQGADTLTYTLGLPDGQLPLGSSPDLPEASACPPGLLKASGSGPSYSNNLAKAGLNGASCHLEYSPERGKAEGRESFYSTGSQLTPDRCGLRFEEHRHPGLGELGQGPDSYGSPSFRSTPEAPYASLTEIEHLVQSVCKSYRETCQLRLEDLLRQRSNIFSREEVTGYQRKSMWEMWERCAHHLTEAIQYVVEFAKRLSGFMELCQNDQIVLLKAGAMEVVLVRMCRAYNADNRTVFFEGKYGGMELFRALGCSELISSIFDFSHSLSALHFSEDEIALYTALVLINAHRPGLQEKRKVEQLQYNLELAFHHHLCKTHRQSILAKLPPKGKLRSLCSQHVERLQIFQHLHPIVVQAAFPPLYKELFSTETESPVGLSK
# Sequence of Tumor necrosis factor (Homo sapiens) (P01375 whole entry, looked up): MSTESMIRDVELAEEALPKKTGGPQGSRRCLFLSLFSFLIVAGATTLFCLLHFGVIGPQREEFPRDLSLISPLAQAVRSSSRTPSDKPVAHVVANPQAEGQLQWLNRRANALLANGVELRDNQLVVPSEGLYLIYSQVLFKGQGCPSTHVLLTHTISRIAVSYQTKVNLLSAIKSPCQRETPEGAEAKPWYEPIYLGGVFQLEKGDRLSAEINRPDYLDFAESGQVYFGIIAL
smiles,measurement,setting,value
CCOC(=O)C1OC1c1ccccc1 (configuration not stated),max response,[1],2.55%
same,Potency,[2],inactive
same,Potency,[3],inactive
same,max response,[4],-0.854%
same,max response,[5],9.69% (inactive)
same,activity change % (negative = inhibition),[6],6.36% (inactive)
same,activation,[7],6.05% (inactive)
same,activation,[8],0.437% (inactive)
same,Potency,[9],inactive
same,Potency,[10],inactive
same,Potency,[11],inactive
same,Potency,[12],59.6 µM (active)
same,activation,[13],-0.0092% (inactive)
same,max response,[14],-1.32% (inactive)
same,Potency,[15],inactive
same,Potency,[16],inactive
same,Potency,[17],inactive
same,max response,[18],8.37% (inactive)
same,max response,[19],-1.14% (inactive)
same,Potency,[20],inactive
same,max response,[21],9.31% (inactive)
same,outcome,[22],inactive

# From PubChem BioAssay (NCATS)
